Rows were chosen to be rich in hits. Some 3.5% of all compounds tested hit in one or more screens of this group.
FBW7 act – activators of human E3 ligase FBW7. Q969H0. AlphaScreen FBW7–phospho-cyclin E peptide binding, activator screen. normalized activity (activation), % at 26.1 µM. hit rate 0.13% among 650,000. AID 1259310; in the data active = normalized activity above about 1.9%;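 note: purified mutant Fbw7 with reduced substrate affinity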
Target sequence (Q969H0 whole entry, looked up): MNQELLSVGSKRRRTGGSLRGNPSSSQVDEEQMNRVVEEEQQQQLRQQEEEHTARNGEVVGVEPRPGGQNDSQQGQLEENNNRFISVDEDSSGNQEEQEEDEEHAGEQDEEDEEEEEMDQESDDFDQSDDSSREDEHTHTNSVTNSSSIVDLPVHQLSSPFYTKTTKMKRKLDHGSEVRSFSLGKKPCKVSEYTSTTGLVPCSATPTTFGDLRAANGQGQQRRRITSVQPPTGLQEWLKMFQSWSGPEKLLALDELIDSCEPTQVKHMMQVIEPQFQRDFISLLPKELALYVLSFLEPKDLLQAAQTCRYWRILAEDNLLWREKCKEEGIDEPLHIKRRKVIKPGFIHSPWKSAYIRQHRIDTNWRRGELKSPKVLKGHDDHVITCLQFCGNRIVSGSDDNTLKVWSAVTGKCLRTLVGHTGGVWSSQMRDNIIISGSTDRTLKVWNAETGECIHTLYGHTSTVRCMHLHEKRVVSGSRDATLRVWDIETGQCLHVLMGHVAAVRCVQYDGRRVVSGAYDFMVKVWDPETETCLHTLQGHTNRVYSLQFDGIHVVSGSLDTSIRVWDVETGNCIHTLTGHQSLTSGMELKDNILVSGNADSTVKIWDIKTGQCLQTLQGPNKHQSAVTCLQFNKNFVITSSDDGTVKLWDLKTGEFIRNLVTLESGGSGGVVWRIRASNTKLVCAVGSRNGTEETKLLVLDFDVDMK
GPR151 ag – activators of human GPR151; Q8TDV0; activation, % at 11.2 µM; hit rate 1% among 650,000; PathHunter beta-arrestin GPR151 cells, luminescence; in the data active = activation above about 4.9%;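 note: 0% = median of compound wells and 100% = cells with positive control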
TEAD-YAP block – TEAD-YAP interaction inhibition. inhibition, % at 9.12 µM. hit rate 1.4% among 640,000. HEK-TIYL cells, TEAD-Gal4/YAP UAS-luciferase luminescence; in the data active = inhibition above about 32%;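 note: 0% = median of test compound wells and 100% = reference inhibitor wells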
MITF primary – human MITF inhibition, primary screen. O75030. AlphaScreen MITF homodimerization, bead proximity signal. inhibition, % at 2.6 µM. hit rate 0.91% among 650,000; in the data active = inhibition above about 50%;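 note: 0% = vehicle wells with protein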
MITF confirm – human MITF inhibition, confirmation; shares compounds with MITF primary; AlphaScreen MITF homodimerization, biotin/His-MITF beads; inhibition, % at 2.6 µM; hit rate 16% among 4,700; AID 1259372;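 active = inhibition above a cutoff derived from the DMSO control wells, cut at about 28% in these data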;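 note: 0% = MITF dimer wells with DMSO only; inhibitors lower the bead chemiluminescence by keeping MITF from dimerizing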
AlphaScreen intf2 – optically interferes with AlphaScreen signal; LysRS AlphaScreen counterscreen, signal interference, triplicate; hit rate 7.6% among 4,700; shares compounds with MITF primary; AID 1259376; inhibition, % at 2.6 µM;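 active = inhibition above a cutoff derived from the DMSO control wells, cut at about 30% in these data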
* = called active by the depositor; / = no result shown.

SMILES | FBW7 act | GPR151 ag | TEAD-YAP block | MITF primary | MITF confirm | AlphaScreen intf2
Cc1cc(I)ccc1NC1=CC(=O)CC(C)(C)C1 | 1 | 1 | -6 | 12 | / | /
c1ccc(-n2cnc3c(NCCN4CCOCC4)nc(Nc4ncccn4)nc32)cc1 | 0 | 0 | -3 | -1 | / | /
Fc1ccc(-c2cc(NCCCn3ccnc3)nc(-c3cccnc3)n2)cc1 | -1 | 0 | 9 | 54* | 31* | 39*
O=C(CCC1CCCC1)N1CCN(Cc2cccc(F)c2)CC1 | 0 | 0 | 5 | 63* | -10 | -8
CSc1nc(NN)c2c3c(sc2n1)CN(C)CC3 | 0 | 0 | -4 | 74* | 7 | 15
C1=CC2CC1CC2CN1CCN(C2CCCC2)CC1 (configuration not stated) | 0 | 0 | 1 | 67* | -18 | -4
O=C(/C=C/c1cccs1)Nc1cc([N+](=O)[O-])ccc1Cl | 0 | 1 | -1 | 15 | / | /
CC(=O)N1CCSc2cc(S(=O)(=O)Nc3ccccc3F)ccc21 | 0 | -1 | -11 | 3 | / | /
CC(C)(C)SCCOC(=O)Nc1ccc(Cc2ccc(NC(=O)OCCSC(C)(C)C)cc2)cc1 | 0 | 0 | 10 | 24 | / | /
COc1cc(OC)c(OC)cc1CN1CCN(C2CCC(C)CC2)CC1 (configuration not stated) | 0 | -2 | -3 | 72* | 1 | -1
CC(=O)Nc1ccnn1C1CCN(Cc2cccc(OC3CCCC3)c2)CC1 | 0 | -2 | 4 | 56* | 3 | 15
O=C(CSCC(=O)Nc1ccccn1)Nc1ccc2ccccc2c1 | 0 | -1 | -15 | 0 | / | /
CN(CC(=O)Nc1cccc(F)c1)CC(=O)Nc1ccccc1Oc1ccccc1 | 0 | 4 | -4 | 70* | -10 | 9
Nc1c(Cl)cc(Cl)cc1C(=O)OCC(=O)c1c[nH]c2ccccc12 | 0 | 3 | -6 | -4 | / | /
CCOC(=O)c1c(-c2ccc(Br)cc2)csc1NC(=O)c1ccccc1C(=O)O | 0 | 1 | -1 | 2 | / | /
Cc1cc(C(=O)N=c2sc3cc4c(cc3n2C)OCCO4)no1 | 0 | 0 | -23 | 76* | 2 | -6
Brc1cccc(CN2CCN(Cc3ccco3)CC2)c1 | 0 | 2 | -3 | 81* | 27 | 22
O=[N+]([O-])c1ccc(S(=O)(=O)N2CCN(C3CCCC3)CC2)cc1 | 0 | 0 | 3 | 53* | -6 | -4
CN(C)NC1=CC(=[N+]2CCCC2)CC(C)(C)C1 | 0 | 2 | 3 | -10 | / | /
COc1ccc(Cl)cc1Nc1ncnc2c1cnn2-c1ccccc1 | 0 | 0 | -15 | 10 | / | /
COc1ccccc1CN1CCC(C)CC1 | 0 | 0 | -7 | -4 | / | /
COc1cc(CN2CCN(Cc3cccc(Cl)c3)CC2)cc(OC)c1OC | 0 | -1 | 2 | 69* | 7 | 13
Cc1cnc(CNc2cc(-c3cccnc3)nc(-c3cccnc3)n2)nc1 | -1 | -1 | 6 | 78* | 13 | 26
COc1ccc2cc(/C=N/Nc3ccc(S(=O)(=O)O)cc3)ccc2c1 | 0 | 0 | 3 | 66* | 19 | -2
CC(C)(CO)CNC(=O)CN1Cc2ccccc2OC(c2ccccc2F)C1 (configuration not stated) | 0 | 0 | 12 | 2 | / | /
SMILES | FBW7 act | GPR151 ag | TEAD-YAP block | MITF primary | MITF confirm | AlphaScreen intf2
COc1ccc(Cl)cc1N(CC(=O)Nc1ccc(C)c(Cl)c1)S(C)(=O)=O | 0 | 1 | 0 | 20 | / | /
CC(C)OCCCNc1ncnc2c1c(-c1ccccc1)cn2-c1ccc(Br)cc1 | 0 | 0 | -5 | 5 | / | /
COc1ccc(N(C(=O)/C=C/c2ccccc2)C2=CC3CCC(C2)N3C)cc1 (configuration not stated) | 0 | -3 | -33 | 56* | 9 | 11
CC1CCCC(N2CCN(Cc3cccc([N+](=O)[O-])c3)CC2)C1 (configuration not stated) | 0 | -1 | -1 | 75* | 6 | -4
Cc1cc(C)n(CC(O)CN(c2cccc([N+](=O)[O-])c2)S(=O)(=O)c2ccccc2)n1 (configuration not stated) | 0 | 1 | -1 | 11 | / | /
O=C(Nc1cccc(C(=O)O)c1)/C(=C/c1ccc([N+](=O)[O-])cc1)NC(=O)c1ccccc1 | 0 | -2 | -1 | -3 | / | /
Nc1cccc(-c2ncc(C(=O)NCc3ccccc3)s2)c1 | 0 | 1 | 3 | 11 | / | /
O=[N+]([O-])c1ccc(CN2CCN(Cc3cccnc3)CC2)cc1 | 0 | -1 | -4 | 64* | -21 | 2
CCOC(=O)N1CCN(C(=O)C2CCN(Cc3cccc4ccccc34)CC2)CC1 | 0 | 0 | -4 | 51* | 11 | 18
CC(C)CC(NCC(O)Cn1c2ccccc2c2ccccc21)C(=O)O (configuration not stated) | 0 | 1 | 0 | -7 | / | /
COc1ccc(CNC(=O)CSc2nc3cc(OC)c(OC)cc3cc2C#N)cc1 | 0 | 1 | -18 | -6 | / | /
COc1cc(CN2CCN(Cc3ccc(OC)c(OC)c3OC)CC2)cc(OC)c1 | 0 | 0 | 13 | 70* | -11 | -5
Brc1cccc(CN2CCOCC2)c1 | 0 | 1 | 0 | -4 | / | /
CSc1nc2ccc(NC(=O)CSc3nnc(-c4ccccc4)n3-c3ccccc3)cc2s1 | 0 | 0 | 4 | -4 | / | /
CC(CCn1cccn1)NC(=O)c1cc(COc2ccc3ncccc3c2)on1 (configuration not stated) | 0 | 1 | 16 | 10 | / | /
C=C(C)Cn1c(SCCC)nc2sc3c(c2c1=O)CCC(C(C)(C)C)C3 (configuration not stated) | 0 | 0 | -4 | 10 | / | /
COc1ccc(CN2CCN(Cc3ccc(OC)cc3OC)CC2)c(OC)c1 | 0 | -1 | -2 | 72* | 0 | 15
O=C(NC1CCS(=O)(=O)C1)c1ccccc1Br (configuration not stated) | 0 | 1 | -5 | 51* | 10 | -6
CC1Cc2ccccc2N1S(=O)(=O)c1ccccc1F (configuration not stated) | 0 | -2 | 0 | 4 | / | /
COc1ccc(CN2CCN(Cc3ccc(C(F)(F)F)cc3)CC2)c(OC)c1OC | 0 | -1 | 1 | 78* | 10 | 14
Cc1cc(C(C)(C)C)ccc1OCCN1CCN(C)CC1 | 0 | 1 | 2 | 87* | 27 | 20
CC(C)c1ccc(OCCOCCN2CCN(C)CC2)cc1 | 0 | -2 | -3 | 59* | 11 | 31*
O=[N+]([O-])c1ccc(CN2CCC(N3CCN(c4ccccc4F)CC3)CC2)cc1 | 0 | -1 | 16 | -2 | / | /
CCNc1nccc(Nc2cc(OC)c(OC)c(OC)c2)n1 | 0 | 0 | 13 | -9 | / | /
COc1cc(OC)c(OC)cc1CN1CCN(Cc2ccccn2)CC1 | 0 | -2 | -8 | 71* | 9 | 16
CCOC(=O)c1ccc(-n2c(C)cc(/C=C3\C(=O)NC(=S)N(CC)C3=O)c2C)cc1 | 0 | 1 | -4 | -10 | / | /
Clc1ccccc1CN1CCN(C2CCCC2)CC1 | 0 | -1 | 5 | 74* | 19 | 16
O=C(CC(NCc1ccccc1)C(=O)O)Nc1cccc(C(F)(F)F)c1 (configuration not stated) | 0 | 4 | -4 | 89* | 8 | 8
CCOC(=O)c1c(CN2CCCCC2C)n(-c2ccccc2)c2cc(Br)c(OC(C)=O)cc12 (configuration not stated) | 1 | 0 | 1 | 0 | / | /

From PubChem BioAssay
